# Screens from PubChem BioAssay.
# VDR inh – Inhibitors of the vitamin D receptor (VDR): qHTS. Vitamin D3 receptor (Homo sapiens), P11473. VDR-SRC2-3 peptide fluorescence polarization, 2 h. Potency, µM, without a hit: max response, negative = inhibition, usual class: inhibitors. hit rate 0.93% among 400,000; further: on the % scale 0 is the no-effect control and ±100 the full control effect
#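 Compounds are added to VDR with labelled SRC2-3 coactivator peptide and held 2 h at room temperature. Inhibition of the VDR–peptide interaction is then read as a change in fluorescence polarization.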
# BAZ2B block – qHTS Assay for Inhibitors of BAZ2B; AlphaScreen BAZ2B-H3K14Ac peptide displacement; Potency, µM (top dose mostly 114 µM), for inactives: at the top dose activity change, negative = inhibition, hits mostly inhibitors; hit rate 4.4% among 360,000; AID 504333, 2011; further: on the % scale 0 is the no-effect control and ±100 the full control effect; nearly all actives have a fitted effect of over 60% in size
#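 Inhibition is scored as reduced AlphaScreen emission. The BAZ2B/b-H3(5-23)K14Ac complex (50 nM each) in PBS pH 7.4, 0.01% Tween-20 meets compound (up to 110 uM) for 30 min at RT before bead addition.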
# PLK1 PBD block – qHTS for Inhibitors of PLK1-PDB (polo-like kinase 1 - polo-box domain): Primary Screen; hit rate 2.8% among 360,000; Plk1 PBD binding of FITC phosphopeptide, fluorescence polarization; AID 720504, 2013; Serine/threonine-protein kinase PLK1 (Homo sapiens), P53350; Potency, µM, for inactives: max response, negative = inhibition, actives largely listed as inhibitors; further: series mostly up to about 57 µM; on the % scale 0 is the no-effect control and ±100 the full control effect; nearly all actives have a fitted effect of over 65% in size
# HP1b chromo inh – HTS for Inhibitors of HP1-beta Chromodomain Interactions with Methylated Histone Tails; hit rate 0.56% among 390,000; Potency, µM (doses to about 114 µM), inactives show top-dose activity change, negative = inhibition, usual class: inhibitors; AlphaScreen HP1-beta / biotin-H3K9me3 peptide binding; further: nearly all actives have a fitted effect of over 70% in size
# Target sequence (P83916 whole entry, looked up): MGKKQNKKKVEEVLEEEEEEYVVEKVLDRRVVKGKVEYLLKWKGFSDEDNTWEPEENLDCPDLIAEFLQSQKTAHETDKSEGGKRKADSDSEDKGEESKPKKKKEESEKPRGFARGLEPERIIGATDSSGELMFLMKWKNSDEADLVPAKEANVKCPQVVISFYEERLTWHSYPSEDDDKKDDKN
#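 HP1-beta protein (50 nM final) preincubated 30 min at room temperature with biotinylated H3(1-18)K9me3 peptide (50 nM) in PBS pH 7.4, 0.01% Tween-20, then compound added for 30 min. AlphaScreen streptavidin donor/nickel chelate acceptor beads (10 ug/mL final), 30 min dark, luminescence read.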
# G9a inh – qHTS Assay for Inhibitors of Histone Lysine Methyltransferase G9a. Histone-lysine N-methyltransferase EHMT2 (Homo sapiens), Q96KQ7. G9a H3K9 monomethylation, AlphaScreen, 2 h. Potency, µM (doses to about 102 µM), for inactives: at the highest dose activity, negative = inhibition, actives largely listed as inhibitors. hit rate 8.8% among 350,000; further: on the % scale 0 is the no-effect control and ±100 the full control effect; nearly all actives have a fitted effect of over 75% in size
# Target sequence (Q96KQ7 913-1193 limits assumed): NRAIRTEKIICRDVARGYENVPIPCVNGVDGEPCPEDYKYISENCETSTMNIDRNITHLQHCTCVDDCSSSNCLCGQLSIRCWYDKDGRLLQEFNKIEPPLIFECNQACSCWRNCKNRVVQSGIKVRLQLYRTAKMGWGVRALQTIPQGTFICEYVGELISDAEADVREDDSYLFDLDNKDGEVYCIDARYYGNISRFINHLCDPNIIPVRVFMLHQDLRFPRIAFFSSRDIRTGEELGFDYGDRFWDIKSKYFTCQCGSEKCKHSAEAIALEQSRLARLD
#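 AlphaScreen detection with an anti-monomethyl H3K9 antibody quantified product after a 2 h room-temperature reaction containing 500 nM biotinylated H3K9 peptide, 20 µM SAM and 20 nM enzyme, which had been preincubated 15 min with compound.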
# JMJD2A Tudor – qHTS Assay for Inhibitors of JMJD2A-Tudor Domain | Lysine-specific demethylase 4A (Homo sapiens), O75164 | AlphaScreen JMJD2A-Tudor / H3K4me3 peptide binding | Potency, µM (doses to about 114 µM), inactives show top-dose activity change, negative = inhibition, actives largely listed as inhibitors | hit rate 4.4% among 390,000; further: on the % scale 0 is the no-effect control and ±100 the full control effect; nearly all actives have a fitted effect of over 50% in size
# Starred values were filed as active, the others as inactive; u = inconclusive; x = no result given; ! = a repeat was not active; [ ] = another dose, or the depositor's remark. In the library only some 11% were active in any assay of this set; here they are far more common. The call rests on the fitted dose curve; in most records, active means well fitted curve in the direction sought with a large enough effect; inconclusive means small, poorly fitted or top-dose-only effect, or another doubt; inactive means no such curve, though single readings can be large; an effect the other way counts as inactive or inconclusive. Potency means the concentration at half of the fitted maximal effect.
SMILES,VDR inh,BAZ2B block,PLK1 PBD block,HP1b chromo inh,G9a inh,JMJD2A Tudor
Cc1ccc(CNC(=O)Cn2c(=O)cc(C(F)(F)F)c3c(C)nn(C)c32)cc1,-6%,-2%,x,-20%,8%[59 µM],-17%
COc1ccc(F)cc1S(=O)(=O)n1cc(C)nc1-c1ccccc1,u,-7%,4.2µM*,1%,9%[59 µM],22µM*
Cc1cc(C)nc(SCc2csc(-c3ccccc3)n2)n1,-6%,37%,-2%,116%,34%[59 µM],66%
COc1cc2c(cc1OC)CN(Cc1cc(=O)oc3cc(C)c(C)cc13)CC2,-12%,-9%,-3%,35%,7.9µM*,-22%
CCOc1ccc(C(=O)N2CCCN(C(=O)c3ccc(OCC)cc3)CC2)cc1,-12%,5%,u,10%,32µM*,-21%
O=C(Nc1ccc(F)cc1)c1cccnc1Oc1ccccc1,6%,3%,3%,25%,6%,3%
O=C(Nc1c(O)c2ccccc2oc1=O)c1cccc(F)c1,u,-29%,x,32%,-3%[59 µM],-3%
Cc1ccc(C)c(NS(=O)(=O)c2ccc3c(c2)n(C)c(=O)n3C)c1,4%,3%,x,15%,2%[59 µM],-18%
CCN(CC)C(=O)COC(=O)c1cc(-c2ccc(OC)cc2)nc2ccccc12,-1%,25%,0%,78%,30%[59 µM],26%
C/C=C/c1ccc(OCCCCNCc2ccco2)c(OC)c1,-17%,40µM*,-5%,u,11µM*,22µM*
O=C(c1cccc(C(F)(F)F)c1)c1c[nH]c(C(=O)NCCCN2CCOCC2)c1,-10%,-3%,-10%,12%,-31%,-9%
Cc1ccc2nc(NCCNC(=O)c3ccccc3)c(C#N)cc2c1,-14%,3%,-21%,33%,x,3%
C=C(C(C)=O)C(O)c1cccc(Br)c1 (configuration not stated),-5%,x,x,x,x,x
Nc1ccccc1SCc1ccccc1Cl,-9%,15%,15µM*,55%,u,36%
O=C(Nc1ccc2cn[nH]c2c1)c1c(Cl)cccc1Cl,1%,50µM*,u,1%,1.8µM*,u
CCCc1nc(NC(=O)c2ccccc2)nc(NC(=O)c2ccccc2)n1,-12%,19%,-3%,24%,71µM*,-12%
CCN(Cc1ccccc1)C(=O)C1CCN(S(=O)(=O)c2ccc3c(c2)CCCN3C(C)=O)CC1,8%,2%,x,25%[57 µM],8%[59 µM],1%
COc1ccc(Nc2ncnc3c2c(C)c(C)n3CCO)cc1,14%,-22%,-15%,23%,-46%,-19%
CCOC(=O)C1(C)Oc2ccccc2C(c2ccc(OC)cc2)=C1C(=O)OC (configuration not stated),7%,x,-5%,65%,37%,17%
CCOc1ccc(NC(=O)c2sc3nc4n(c(=O)c3c2C)CCCC4)cc1,12%,32µM*,x,57%,16µM*,u
CCc1ccc(NC(=O)CN2C(=O)C(=O)c3ccccc32)cc1,u,-11%,x,15%,8%[59 µM],-16%
CCOC(=O)Cc1nn2c(=O)cc(C)nc2s1,-18%,79µM*,-10%,6%,3%[12.7 µM],-11%
COc1ccc(N2CCN(CCCn3c(=S)[nH]c4ncccc4c3=O)CC2)cc1,2%,-3%,-11%,15%,u,-35%
CC(=O)N1CCC2(CC1)NC(=O)N(c1ccccc1)N2,9%,-17%,-3%,25%,u,-8%
O=[N+]([O-])c1ccc(N/N=C/c2ccc[nH]2)cc1,0%,45µM*,12%,u,11µM*,56µM*
SMILES,VDR inh,BAZ2B block,PLK1 PBD block,HP1b chromo inh,G9a inh,JMJD2A Tudor
Cc1sc(NC(=O)Cc2ccc3c(c2)OCO3)nc1-c1ccc2c(c1)CCN2C(=O)c1ccc(F)cc1,-24%,-10%,-16%,-19%,40µM*,u
Cc1[nH]c2ccc(C(=O)N3CCN(c4cccc(Cl)c4)CC3)cc2c1C,-20%,u,0%,-5%,40µM*,u
COc1cccc(CN2CCNC(=O)C2CC(=O)O)c1OC (configuration not stated),-6%,-1%,-20%,29%,u,-13%
O=C(Nc1nnc(S(=O)(=O)N2CCCCCC2)s1)c1ccccc1,13%,8.9µM*!,-7%,49%,16µM*!,28µM*!
COC(=O)c1ccccc1NC(=O)Cn1cnc2sc(C)c(S(=O)(=O)N3CCC(C)CC3)c2c1=O,-8%,6%,x,16%,-4%[59 µM],-12%
CCCCN(CC)CCCNC(=O)c1sc2nc3n(c(=O)c2c1C)CCCCC3,18%,-4%,x,28%,8.9µM*,-8%
O=C(N/N=C/c1ccc(OCc2ccc(F)cc2)cc1)c1ccccc1,-23%,10%,1%,26%,24%,-8%
O=C(CCNC(=O)c1ccc([N+](=O)[O-])cc1)Nc1nccs1,-13%,-17%,0%,45%,50µM*,-1%
Cc1ccc(C(c2ccccc2)c2c(C)[nH]c3ccccc23)s1 (configuration not stated),-1%,50%,x,101%,-2%[59 µM],6%
COc1cc(C(=O)Nc2ccc(NC(C)=O)cc2)ccc1OCc1ccccc1,7%,-6%,-7%,13%,u,7%
FC(F)(F)c1ccccc1CN1CCN(C2CCCCCC2)CC1,1%,50µM*,-11%,u,2.5µM*,6.3µM*
Cc1ccc(C)c(-n2cc(-c3ccc(Cl)cc3)nc2SCC(=O)NC2CCS(=O)(=O)C2)c1 (configuration not stated),-11%,u,7%,-16%,45µM*,u
CC(OC(=O)c1ccc(NS(=O)(=O)c2cccs2)cc1)C(=O)N(C)C1CCCCC1 (configuration not stated),10%,13%,0%,0%,u,-14%
COc1ccc(S(=O)(=O)N(C)C(C)CCc2ccco2)cc1 (configuration not stated),-5%,-27%,-11%,12%,79µM*,-9%
CC(=O)Nc1ccc(S(=O)(=O)N(Cc2ccco2)Cc2cc3ccccc3[nH]c2=O)cc1,-20%,-31%,-7%,55%,35µM*,-18%
COc1ccccc1N1CCN(c2nc3c(S(=O)(=O)c4ccc(C)c(C)c4)nnn3c3ccc(Cl)cc23)CC1,1%,-9%,x,10%,-30%[59 µM],-12%
Cc1[nH]c2ccc(C(=O)OC(C)C(=O)NC3(C#N)CCCCC3)cc2c1C (configuration not stated),3%,50µM*,0%,4%,45µM*,u
O=C(COC(=O)C1CCN(S(=O)(=O)c2cccs2)CC1)c1cc2ccccc2o1,25%,-9%,-1%,47%,8.9µM*,-5%
O=C1CCN1C1(C(=O)NC2CCCCC2)CCCC1,1%,13%,-18%,51%,-1%[59 µM],9%[57.1 µM]
